Values joined by “and” are separate entries in the source; they are usually repeats but may differ in a detail not shown here. Equal values may be shown once.

A short description of one assay: qHTS drug screen for cell cycle checkpoint inhibitors in PARPi-resistant BRCA-mutant ovarian cancer cell lines. (AID 1963452). To be noted: PEO1/OlaR viability, CellTiter-Glo luminescence, 96 h; measured here: PEO1 parental Z-AUC; stronger effect = lower value. The method in brief:
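PEO1, PEO4 and PEO1/OlaR ovarian cancer cells, 600 per well, exposed 96 h at 37C to a dilution series. Viability read by CellTiter-Glo luminescence, normalized to DMSO and empty wells; activity summarized as Z-AUC.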
Consider `c1cc(Nc2cc(C3CC3)[nH]n2)nc(Nc2ccc3nc[nH]c3c2)n1`, for which the Z-AUC was -2.08. Regarding `Cc1cccc(Oc2cnc(=O)[nH]c2)c1`, the Z-AUC was -0.81.

Turning to `O=C(NOCC(O)CO)c1ccc(F)c(F)c1Nc1ccc(I)cc1F` (stereo unspecified), the Z-AUC was -1.32. With `Nc1nccn2c(C3CCC(C(=O)O)CC3)nc(-c3cc4cccc(Cl)c4[nH]3)c12` (stereo unspecified), the Z-AUC is -0.773. On the same count and under the same terms, in the case of `CCNCc1nc2c(N)nc3ccccc3c2n1CC(C)(C)O` it was 0.65; in that of `C=C1C(=O)O[C@H]2[C@H]1CC/C(C)=C/CC[C@@]1(C)O[C@@H]21`, 0.881. Still for that read-out and setting: in the case of `O=C(c1ccc(/C=C/c2n[nH]c3ccccc23)cc1)N1CCNCC1` it was -0.223; in that of `Nc1ccc(/C=C/C(=O)NCc2cc3cc(-c4ccc(C(=O)N5CCC(F)(F)CC5)cc4)cc(-c4ccc(F)cc4)c3o2)cn1`, -0.891; in that of `CC[C@]12C=CCN3CC[C@@]4(c5cc([C@@]6(C(=O)OC)C[C@H]7C[C@@H](C(C)(F)F)CN(Cc8c6[nH]c6ccccc86)C7)c(OC)cc5N(C)[C@H]4[C@@](O)(C(=O)OC)[C@@H]1OC(C)=O)[C@@H]32`, -0.895 and -0.96. For `CC(C)c1c2cc(-c3ccnc(NC4CCC(NC5CCOCC5)CC4)n3)ccc2nn1C` (stereo unspecified), the Z-AUC was -2.05. Same read-out and setting: in the case of `COC(=O)N[C@@H](C)CNc1nccc(-c2cn(C(C)C)nc2-c2cc(Cl)cc(NS(C)(=O)=O)c2F)n1` it was -0.151. Consider `COc1cc2c(NC3CCN(CC4CCCCC4)CC3)nc(N3CCCN(C(C)C)CC3)nc2cc1OCCCN1CCCCC1`, for which the Z-AUC is 0.301. Consider `Cc1ccc(S(=O)(=O)Cc2nc(-c3ccc(C(=O)NCc4cccnc4)cc3)oc2C)cc1`, for which the Z-AUC was -3.12. With `O=C(/C=C/c1cccc(S(=O)(=O)Nc2ccccc2)c1)NO`, the Z-AUC was -1.03. `CS(=O)(=O)N1CCC(NC(=O)c2[nH]ncc2NC(=O)c2c(Cl)cccc2Cl)CC1`: the Z-AUC is -1.73. Regarding `CNCc1ccc(-c2cc(-c3nc(-c4ccc(S(=O)(=O)C(C)C)cc4)cnc3N)on2)cc1`, the Z-AUC was 0.477.

For `Cc1c(C(=O)N2CCOc3ccc(-c4ccc(N)nc4)cc3C2)ccc(S(C)(=O)=O)c1F`, the Z-AUC stood at 0.561. As for `CN(C)C/C=C/C(=O)Nc1cccc(C(=O)Nc2cccc(Nc3ncc(Cl)c(-c4c[nH]c5ccccc45)n3)c2)c1`, the Z-AUC is -1.76. Turning to `CC1=C(CO)C(=O)O[C@@H]([C@@H](C)[C@H]2CC[C@H]3[C@@H]4C[C@H]5O[C@]56[C@@H](O)C=CC(=O)[C@]6(C)[C@H]4CC[C@]23C)C1`, the Z-AUC is -1.83.

Staying with this assay, now noted: PEO1/OlaR viability, CellTiter-Glo luminescence, 96 h; measured here: PEO4 Z-AUC; stronger effect = lower value.
As for `CCCCc1nc2cc(/C=C/C(=O)NO)ccc2n1CCN(CC)CC`, the Z-AUC was -0.293.

As for `Cc1cnc(Nc2ccc(F)cc2Cl)nc1-c1c[nH]c(C(=O)NC(CO)c2cccc(Cl)c2)c1` (stereo unspecified), the Z-AUC is -0.952. Consider `NC(=O)[C@H]1CCS[C@@H]2C[C@]3(CCCN3C(=O)Cc3ccc(NC(=O)COc4ccc(Cl)cc4Cl)cc3)C(=O)N12`, for which the Z-AUC stood at 0.0247. For the compound `CN(C)C1CCN(C(=O)c2ccc(NC(=O)Nc3ccc(-c4nc(N5CCOCC5)nc(N5CCOCC5)n4)cc3)cc2)CC1`, the Z-AUC was -1.87 and -2.03. `CC#CC(=O)N1CCC[C@H]1c1nc(-c2ccc(C(=O)Nc3ccccn3)cc2)c2c(N)nccn12`: the Z-AUC came out at 0.342. `FC(F)(F)c1ccc(Nc2nc(-c3c(C(F)(F)F)nc4ccccn34)cs2)cc1`: the Z-AUC is -1.77. `CN1CCN(C2CCC(n3cc(-c4ccc(Oc5ccccc5)cc4)c4c(N)ncnc43)CC2)CC1` (stereo unspecified): the Z-AUC was -0.439. Take `c1cn2cc(-c3ccc4cn[nH]c4c3)nc(Nc3ccc(N4CCOCC4)cc3)c2n1`: the Z-AUC worked out at 0.447. For `Cc1c(NC(=O)c2cc(C(N)=O)nc3cc(F)ccc23)c(C(F)(F)F)nn1Cc1ccc(C#N)cc1`, the Z-AUC was -1.92. Regarding `CCS(=O)(=O)N1CCN(c2ccc(Nc3ncc(C(N)=O)c(NC4CC4)n3)cc2)CC1`, the Z-AUC is -0.0452.

Turning to `C#CC[C@H](c1nc2cc(Cl)ccc2c(=O)n1Nc1ccccc1)N(CCCN)C(=O)c1cccc(Cl)c1F`, the Z-AUC was -1.5. Take `CCO[C@@H]1OC(=O)C[C@@H]1NC(=O)[C@@H]1CCCN1C(=O)[C@@H](NC(=O)c1ccc(N)c(Cl)c1)C(C)(C)C`: the Z-AUC was determined as 0.143.

Turning to `CN[C@@H]1[C@H](O[C@H]2[C@H](O[C@@H]3[C@@H](O)[C@H](O)[C@@H](N=C(N)N)[C@H](O)[C@H]3N=C(N)N)O[C@@H](C)[C@]2(O)C=O)O[C@@H](CO)[C@H](O)[C@H]1O`, the Z-AUC worked out at 1.26.

`c1cc(Nc2cc(C3CC3)[nH]n2)nc(Nc2ccc3nc[nH]c3c2)n1`: the Z-AUC was -2.23.

Turning to `Cc1cccc(Oc2cnc(=O)[nH]c2)c1`, the Z-AUC is -0.687.

On to `O=C(NOCC(O)CO)c1ccc(F)c(F)c1Nc1ccc(I)cc1F` (stereo unspecified), for which the Z-AUC is -0.907. `Nc1nccn2c(C3CCC(C(=O)O)CC3)nc(-c3cc4cccc(Cl)c4[nH]3)c12` (stereo unspecified): the Z-AUC is -1.14.

Regarding `CCNCc1nc2c(N)nc3ccccc3c2n1CC(C)(C)O`, the Z-AUC is 0.404. On to `C=C1C(=O)O[C@H]2[C@H]1CC/C(C)=C/CC[C@@]1(C)O[C@@H]21`, for which the Z-AUC stood at 0.819. On to `O=C(c1ccc(/C=C/c2n[nH]c3ccccc23)cc1)N1CCNCC1`, for which the Z-AUC is -0.438.

On to `Nc1ccc(/C=C/C(=O)NCc2cc3cc(-c4ccc(C(=O)N5CCC(F)(F)CC5)cc4)cc(-c4ccc(F)cc4)c3o2)cn1`, for which the Z-AUC is -0.788. On to `CC[C@]12C=CCN3CC[C@@]4(c5cc([C@@]6(C(=O)OC)C[C@H]7C[C@@H](C(C)(F)F)CN(Cc8c6[nH]c6ccccc86)C7)c(OC)cc5N(C)[C@H]4[C@@](O)(C(=O)OC)[C@@H]1OC(C)=O)[C@@H]32`, for which the Z-AUC was -1.63 and -1.07. In the case of `CC(C)c1c2cc(-c3ccnc(NC4CCC(NC5CCOCC5)CC4)n3)ccc2nn1C` (stereo unspecified), the Z-AUC is -1.88. Regarding `COC(=O)N[C@@H](C)CNc1nccc(-c2cn(C(C)C)nc2-c2cc(Cl)cc(NS(C)(=O)=O)c2F)n1`, the Z-AUC was -0.157. On to `COc1cc2c(NC3CCN(CC4CCCCC4)CC3)nc(N3CCCN(C(C)C)CC3)nc2cc1OCCCN1CCCCC1`, for which the Z-AUC is -0.248. `Cc1ccc(S(=O)(=O)Cc2nc(-c3ccc(C(=O)NCc4cccnc4)cc3)oc2C)cc1`: the Z-AUC is -2.76. Turning to `O=C(/C=C/c1cccc(S(=O)(=O)Nc2ccccc2)c1)NO`, the Z-AUC is -1.35. With `CS(=O)(=O)N1CCC(NC(=O)c2[nH]ncc2NC(=O)c2c(Cl)cccc2Cl)CC1`, the Z-AUC was -1.67. Regarding `CNCc1ccc(-c2cc(-c3nc(-c4ccc(S(=O)(=O)C(C)C)cc4)cnc3N)on2)cc1`, the Z-AUC came to 0.605. Consider `Cc1c(C(=O)N2CCOc3ccc(-c4ccc(N)nc4)cc3C2)ccc(S(C)(=O)=O)c1F`, for which the Z-AUC came out at 0.378.

Regarding `CN(C)C/C=C/C(=O)Nc1cccc(C(=O)Nc2cccc(Nc3ncc(Cl)c(-c4c[nH]c5ccccc45)n3)c2)c1`, the Z-AUC is -1.32.

Regarding `CC1=C(CO)C(=O)O[C@@H]([C@@H](C)[C@H]2CC[C@H]3[C@@H]4C[C@H]5O[C@]56[C@@H](O)C=CC(=O)[C@]6(C)[C@H]4CC[C@]23C)C1`, the Z-AUC was -1.49.

Source of the values: PubChem BioAssay (NCATS).
